In PubChem BioAssay AID687016 (The Scripps Research Institute Molecular Screening Center, 2013) one finds inhibition data, which are given here for 54 molecules.

The campaign covered roughly 370,000 compounds. About 2,800 (0.76%) were called active. Cut-off read from the data, not from the text of the source: active = inhibition above about 21%; inactive = the rest. This excerpt belongs to a sample that is enriched for actives.

What is called inhibition is the relative decrease from the control value, in per cent.

E3 ubiquitin-protein ligase UHRF1 (Homo sapiens), sequence (Q96T88 whole entry, looked up, the tested form may be a part): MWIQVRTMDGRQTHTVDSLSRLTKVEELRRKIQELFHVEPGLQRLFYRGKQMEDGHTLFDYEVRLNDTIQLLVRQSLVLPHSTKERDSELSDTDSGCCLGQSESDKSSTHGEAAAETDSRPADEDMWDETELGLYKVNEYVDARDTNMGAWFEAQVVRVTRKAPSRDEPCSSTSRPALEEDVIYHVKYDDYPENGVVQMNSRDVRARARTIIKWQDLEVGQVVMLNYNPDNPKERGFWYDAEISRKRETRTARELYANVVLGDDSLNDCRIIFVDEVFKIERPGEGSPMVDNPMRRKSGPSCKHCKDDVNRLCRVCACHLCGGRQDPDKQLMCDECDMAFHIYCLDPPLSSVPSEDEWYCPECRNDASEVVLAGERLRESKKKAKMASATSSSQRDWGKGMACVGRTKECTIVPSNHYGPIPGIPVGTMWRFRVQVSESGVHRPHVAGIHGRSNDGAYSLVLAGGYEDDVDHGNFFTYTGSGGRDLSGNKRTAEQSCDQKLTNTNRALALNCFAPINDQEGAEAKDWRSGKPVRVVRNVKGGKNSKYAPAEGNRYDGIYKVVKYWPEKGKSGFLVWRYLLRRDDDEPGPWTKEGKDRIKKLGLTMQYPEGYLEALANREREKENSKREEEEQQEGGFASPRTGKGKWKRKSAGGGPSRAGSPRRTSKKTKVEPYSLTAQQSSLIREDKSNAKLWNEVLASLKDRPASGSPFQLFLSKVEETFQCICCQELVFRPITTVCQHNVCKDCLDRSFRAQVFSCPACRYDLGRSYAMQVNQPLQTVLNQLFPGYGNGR

This experiment concerns the target E3 ubiquitin-protein ligase UHRF1 (Homo sapiens) (UniProt Q96T88). Nature of the experiment: UHRF1 methylated DNA binding inhibitors, primary screen, counter-screen for MBD2 inhibitor project, biochemical, TR-FRET, human UHRF1, single concentration (AID 687016).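 Note: UHRF1 SRA domain binding a hemimethylated CpG hairpin DNA probe; 0% = median of test compound wells and 100% = reference inhibitor.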 Particulars: UHRF1 binding to methylated oligo, at 4.4 µM, active compounds read high. In general terms: A counterscreen serves to expose hits that act by an unwanted route or on another target.
Take `COC(=O)c1ccc(NC(=S)NN2CCOCC2)cc1`: the inhibition was -1.42% (inactive). As for `COc1ccc(CN2C/C(=C/c3ccccc3)N3C(=O)C[C@@H](c4ccccc4)N=C23)c(OC)c1`, the figure is -0.02% (inactive).

As for `CC(=O)c1cc(-c2ccc3ccccc3c2)c(=O)n2c1CCC2`, the inhibition is -1.09% (inactive). On to `COc1ccc(C2CC=C(C(=O)O)C(c3ccccc3F)N2S(=O)(=O)c2ccc(C)cc2)cc1OC` (centres undefined), for which the inhibition is -0.43% (inactive). As for `Cc1c(CN2CCC(C)CC2)c(=O)n(-c2ccccc2)n1C`, the figure is 2.11% (inactive); as for `O=C(CNS(=O)(=O)c1ccccc1F)N1CCN(c2ccccn2)CC1`, -1.25% (inactive).

As for `COc1ccc(C(=O)OCC(=O)c2ccc(C)c(S(=O)(=O)N3CCOCC3)c2)cc1OC`, the inhibition is -0.9% (inactive). Consider `COC(=O)c1ccc2nc(-c3cccc(Br)c3)c(Cc3ccc(OC)cc3C)n2c1`, for which the inhibition is 21.5% (active). As for `O=C(Nc1nc2ccc(Cl)cc2s1)c1cc(-c2ccc(Cl)cc2)nc2ccccc12`, the figure is 1.94% (inactive). As for `Cc1ccc(NC(=O)C2CCCN(S(=O)(=O)c3c(C)noc3C)C2)c(C)c1` (centres undefined), the figure is -1.46% (inactive); as for `CN(CCO)c1cccc2c1S(=O)(=O)N(Cc1cn(Cc3ccc(C(F)(F)F)cc3)nn1)Cc1ccccc1O2`, 1.05% (inactive). As for `O=C(CCNC(=O)c1ccc([N+](=O)[O-])cc1)NC1CCCCC1`, the figure is -0.33% (inactive).

Consider `O=C(NCCCNC(=O)c1ccccc1Cl)c1cnccn1`, for which the inhibition is 4.5% (inactive). The value for `O=C(COc1ccccc1)Nc1ccc(N2CCN(C(=O)c3cccs3)CC2)cc1` was 44.9% (active); that for `CSc1nccc(NC(=O)c2ccc(C(C)(C)C)cc2)n1` was 5.85% (inactive). The value for `CCOC(=O)c1csc(NC(=O)C2CCCN(S(=O)(=O)c3ccc(Cl)s3)C2)n1` (centres undefined) was 0.11% (inactive); that for `O=C1CC[C@@]23CCCN2C(=O)CCC[C@H]3[C@H]1Cc1ccccc1` was 0.21% (inactive); that for `O=C(CSCc1ccc(Br)cc1)Nc1ccc(S(=O)(=O)N2CCCCCC2)cc1` was -1.33% (inactive). As for `Fc1ccc(Br)cc1/C=N/n1cnnc1`, the figure is -0.98% (inactive); as for `COc1c(C)cc(C(=O)C2CCCN(S(=O)(=O)c3c(C)noc3C)C2)cc1C` (centres undefined), 20.7% (active); as for `COc1ccccc1Cc1c(-c2ccc(F)cc2)nc2ccc(C)cn12`, 11.5% (inactive). With `O=S1(=O)c2c(NCc3ccco3)cccc2Oc2ccccc2CN1Cc1cn(Cc2cccc(C(F)(F)F)c2)nn1`, the inhibition was 3.97% (inactive). As for `CSc1ccc(C=Nn2c(-c3ccc(F)cc3)n[nH]c2=S)cc1`, the figure is -0.35% (inactive); as for `CCOC(=O)/C(=N\Nc1ccccc1Cl)N(C)C1CCS(=O)(=O)C1` (centres undefined), 23.3% (active).

Turning to `O=C(NC1CCCC1)C1CSCCS(=O)(=O)N1Cc1ccccc1` (centres undefined), the inhibition is -0.6% (inactive). Turning to `Cc1cc(C)cc(OCC(=O)NNC(=O)CCN2C(=O)c3ccccc3C2=O)c1`, the inhibition was -0.19% (inactive).

Turning to `CC(=O)Nc1c(-c2ccc(C)cc2)nc2ccc(Cl)cn12`, the inhibition was -0.52% (inactive). As for `NC(=O)c1ccc(CN2CCC(Cc3ccccc3)CC2)cc1`, the figure is -0.37% (inactive); as for `O=[N+]([O-])c1ccc(COc2ccccc2CN2CCOCC2)cc1`, -1.96% (inactive); as for `COc1ccc(-n2c(C)cc(C(=O)CSc3nnc(-c4cccs4)o3)c2C)cc1`, 23.6% (active).

As to `CCOC(=O)c1ccc2[nH]c(C)c(CN3CCN(C)CC3)c(=O)c2c1`, the inhibition was -2.6% (inactive). For `Cc1ccccc1NC(=O)Cn1nnc(-c2ccccc2F)n1`, the inhibition was -2.25% (inactive). Take `CCCCCC(=O)Nc1ccc(-c2cn3cccnc3n2)cc1`: the inhibition is 23.5% (active).

Turning to `COc1ccccc1Cc1c(-c2ccc(Cl)cc2)nc2ccc(Cl)cn12`, the inhibition was -0.13% (inactive). The value for `O=C(Nc1cccc(F)c1)c1cc(-c2ccco2)nc2ccccc12` was 23% (active). As for `CCc1cccc(OC2OC(CO)C(O)C(O)C2NC(C)=O)c1` (centres undefined), the figure is 1.52% (inactive). The value for `COc1cc2[nH]c(=S)n(CCN3CCCCC3C)c(=O)c2cc1OC` (centres undefined) was 8.11% (inactive).

For the molecule `COc1ccc(NC(=O)CSc2nc3ccccc3c(=O)n2C)cc1`, the inhibition was 40.1% (active). Consider `O=C(CSc1nnc(-c2cccc(Cl)c2)n1Cc1ccco1)Nc1ccc(OCc2ccccc2)cc1`, for which the inhibition is -1.67% (inactive). As for `Cc1ccc(-n2c(SCC(=O)Nc3cccc4ccccc34)nnc2-c2ccccn2)cc1`, the inhibition was 0.12% (inactive). As for `Cc1nn(-c2ccccc2)c(-n2cccc2)c1C(=O)O`, the figure is 1.78% (inactive). As for `Fc1cccc(Cc2c(-c3cccc(Cl)c3)nc3ccc(Br)cn23)c1`, the figure is 1.63% (inactive); as for `CC(=O)c1ccc(OCC(=O)N(C)C2CCS(=O)(=O)C2)cc1` (centres undefined), 1.81% (inactive). For `O=C(c1ccc(C(F)(F)F)cc1)N1CCC(=O)N([C@H](COCc2ccccc2)Cc2ccccc2)CC1`, the inhibition is -0.62% (inactive).

In the case of `CCCCC(=O)Nc1ccc(C(=O)NCCCn2ccnc2)cc1`, the inhibition was -2.85% (inactive).

On to `CCC(NC(=O)C1C2C=CC3(CN(Cc4ccccc4)C(=O)C13)O2)c1ccccc1` (centres undefined), for which the inhibition is 0.23% (inactive). In the case of `Cc1cc(C)c2nc(-c3ccco3)cc(C(=O)O)c2c1`, the inhibition is 73.6% (active). The value for `O=C(OC12CCCN(C1)/C(=C/c1ccccc1)C2)c1ccco1` (centres undefined) was 3.41% (inactive). Take `COc1cc(C(=S)N2CCOCC2)cc(OC)c1OC(=O)c1ccc([N+](=O)[O-])cc1[N+](=O)[O-]`: the inhibition was 3.69% (inactive). For the molecule `Cc1ccc(OCCC(=O)OCC(=O)N2c3ccccc3NC(=O)C2(C)C)cc1`, the inhibition was 24.6% (active). As for `O=C(N1CCOCC1)N1CC[C@H]2[C@H](CCCN2Cc2ccc(F)cc2)C1`, the figure is -1.64% (inactive); as for `C=C(C)C#CC(Cc1ccccc1)NCC1CC1` (centres undefined), -0.06% (inactive). On to `CCN1CCN(C(=O)N[C@@H](C(=O)N[C@@H]2C(=O)N3C(C(=O)O)=C(CSc4nnnn4C)CS[C@H]23)c2ccc(O)cc2)C(=O)C1=O`, for which the inhibition is -2.2% (inactive). The value for `O=C(CCCCCN1C(=O)C2C3C=CC(C3)C2C1=O)Nc1ccccn1` (centres undefined) was -0.7% (inactive).
